Assay outcomes (PubChem BioAssay)
KB-3-1 tox: qHTS assay for MDR1-selective chemotherapeutics: Primary screen using the parental adenocarcinoma cell KB-3-1; AID 1347075, 2019; KB-3-1 viability, CellTiter-Glo ATP luminescence, 72 h; Potency, µM (doses to about 46.1 µM), actives largely listed as cytotoxic; hit rate 1.4% among 400,000; also: % is scaled to controls: 0 for no effect and ±100 for the full control effect; nearly all actives have a fitted effect of over 60% in size
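KB-3-1 cells, DMEM (no phenol red) + 10% FBS; compound by pin transfer, 72 h, 37 °C. Readout: CellTiter-Glo luminescence after 10 min. Data normalized, curve-fitted.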
MCF10A rerep: A quantitative high throughput screen for small molecules that induce DNA re-replication in MCF 10a normal breast cells. MCF 10A DNA re-replication, Hoechst nuclear intensity, 48 h. Potency, µM (series often up to 46.1 µM), without a hit: top-dose activity, positive = re-replication, usual class: activators. hit rate 2.9% among 350,000; also: % of control where 0% means no effect; nearly all actives have a fitted effect of over 50% in size
HT1080 IDH1KD tx: qHTS for induction of synthetic lethality in tumor cells producing 2HG: qHTS for the HT-1080-IDH1KD cell line | Potency, µM (doses to about 46.1 µM), without a hit: top-dose activity, negative = toxicity, hits mostly cytotoxic | hit rate 2% among 360,000 | HT-1080 IDH1 knockdown viability, ATP luminescence, 48 h | AID 686971, 2013;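 also: 0% = DMSO wells and -100% = cell-free medium wells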
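In this qHTS, HT-1080 cells depleted of IDH1 are exposed for 48 h at 37 °C to compound titrations. Toxicity is scored from CellTiter-Glo luminescence, with DMSO as full viability and medium alone as none.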
HT1080NT lethal: qHTS for induction of synthetic lethality in tumor cells producing 2HG: qHTS for the HT-1080-NT fibrosarcoma cell line; AID 686970, 2013; HT-1080-NT fibrosarcoma viability, CellTiter-Glo ATP luminescence, 48 h; hit rate 1.6% among 360,000; Potency, µM (doses to about 46.1 µM), for inactives: at the highest dose activity, negative = less viability, usual class: cytotoxic;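 also: NT is the 2HG producing partner of a matched IDH1 knockdown line; 0% = DMSO-treated cells and -100% = media-only wells without cells; nearly all actives have a fitted effect of over 55% in size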
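HT-1080-NT fibrosarcoma cells (2HG-overproducing), 750 cells/well in RPMI with 5% FBS, dosed after 2 h and incubated 48 h at 37C. CellTiter-Glo luminescence normalized to DMSO and no-cell wells; concentration-response curves fitted and classed.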
SW480 rereplic: A quantitative high throughput screen for small molecules that induce DNA re-replication in SW480 colon adenocarcinoma cells. SW480 DNA re-replication, Hoechst DNA content imaging, 48 h. Potency, µM (doses to about 46.1 µM), inactives show at the top dose re-replication activation, actives largely listed as activators. hit rate 1.8% among 340,000; also: % of control where 0% means no effect; nearly all actives have a fitted effect of over 55% in size
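DNA re-replication was detected as more nuclei of elevated Hoechst intensity after 48 hr exposure to compound (23 nL pinned per well of 250 cells).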
KB-V1 cytotox: qHTS assay for MDR1-selective chemotherapeutics: Primary screen using the drug-selected MDR subline cells KB-V1; Potency, µM (titrated, usually from 46.1 µM), most hits filed as cytotoxic; KB-V1 MDR cells viability, CellTiter-Glo, 72 h; hit rate 3.4% among 400,000; also: % is scaled to controls: 0 for no effect and ±100 for the full control effect; nearly all actives have a fitted effect of over 60% in size
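Drug-selected KB-V1 cells, grown in DMEM lacking phenol red with 10% FBS, receive compound titrations; after three days at 37 degrees C, surviving cell ATP is quantified by CellTiter-Glo luminescence and responses normalized and curve-fitted.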
* = called active by the depositor; i = inactive; u = inconclusive; x = no result given; ! = repeats disagree; [ ] = another dose, or the depositor's remark. In the library only some 7.9% were active in any assay of this set; here they are far more common. Calls follow the shape of the dose curve; as a rule, active = well fitted curve in the direction sought with a large enough effect; inconclusive = small, poorly fitted or top-dose-only effect, or another doubt; inactive = no such curve, though single readings can be large; an effect the other way counts as inactive or inconclusive. Potency is read from the fitted curve at half-maximal effect.

SMILES	KB-3-1 tox	MCF10A rerep	HT1080 IDH1KD tx	HT1080NT lethal	SW480 rereplic	KB-V1 cytotox
O=C(Nc1c(C(=O)Nc2ccccc2F)oc2ccccc12)c1cc2ccccc2o1	i	x	x	x	x	i
COc1ccc(NC(=O)CCNC(=O)C2CCN(S(=O)(=O)c3ccc(OC)cc3)CC2)cc1	i	16%	4%	4%	u	i
CC(C)OCCCNC(=O)c1c(N)n(/N=C/c2cccs2)c2nc3ccccc3nc12	i	8.2µM*	5%	17%	u	u
Cc1ccc(S(=O)(=O)c2c(N)n(CCCO)c3nc4ccccc4nc23)cc1	i	-1%	-1%	-22%	6%	i
CCSc1cc(C)nc2c(-c3ccccc3)c(C)nn12	i	20%	8%	2%	-3%	i
C=CCNCC(=O)N1N=C(c2ccc3ccccc3c2)CC1c1ccc(OC)cc1 (stereo not given)	i	u	23µM*	23µM*	u	i
COc1nc(Cc2ccc(Cl)cc2)nc2ccccc12	i	0%	-9%	-7%	2%	i
COc1ccc(S(=O)(=O)Nc2cccc(Cl)c2)cc1OC	i	0%	-1%	3%	-7%	i
CCCC(c1nnnn1CC1CCCO1)N1CCN(c2cc(Cl)ccc2C)CC1 (stereo not given)	u	5.2µM*	-13%	-13%	19%	u
C=CCn1c(CCNC(=O)c2cccs2)nnc1SCC(=O)c1ccc(Br)cc1	i	1%	u	-20%	u	21µM*
Cc1cc(C(=O)Nc2c(C)nn(Cc3ccc(Cl)cc3)c2C)no1	i	0%	10%	-9%	-23%	i
CCOC(=O)C1=C(C)NC(SCC(=O)O)=C(C#N)C1c1ccco1 (stereo not given)	i	2%	16%	15%	-5%	i
Cc1ccc(C(=O)CSC2=C(C#N)C(c3ccco3)C3=C(CC(C)(C)CC3=O)N2)cc1 (stereo not given)	u	u	u	-30%	u	i
C(=N\n1cnnc1)/c1cccc2ccccc12	u	2%	-2%	-1%	-5%	10µM*
CCOC(=O)C(C)Sc1nnc(Cc2cc(=O)[nH]c(=O)[nH]2)n1-c1ccc(OCC)cc1 (stereo not given)	i	-4%	0%	-3%	-3%	i
CC(C)(C)c1cc(C(=O)N/N=C/c2ccc(F)cc2)n(-c2ccccc2)n1	i	-7%	11%	-1%	-2%	i
O=C1OCCN1C(=O)[C@H]1[C@H](c2ccc(Cl)cc2)C(c2cccc(Cl)c2)=NN1c1ccccc1	i	u	-20%	-17%	12µM*	i
Cc1ccccc1N(CC(=O)NCCSC1CCCCC1)S(=O)(=O)c1ccccc1	u	20%	5%	4%	-2%	10µM*
Cn1c(CSc2nc3ccccc3s2)nnc1SCC(=O)NCc1ccccn1	i	-2%	0%	0%	-18%	i
C=CCn1c(SCC(=O)Nc2cc(C)on2)nc2sc3c(c2c1=O)CCCC3	i	-10%	16%	15%	-2%[9.22 µM]	i
CC(=O)Nc1nnc(SCc2cc(=O)c3cc(C)ccc3[nH]2)s1	i	x	x	x	x	u
Cc1cc2ccc3ccccc3c2cc1CN(C)C	i	2%	18µM*	33µM*	7.3µM*	i
O=[N+]([O-])c1ccc(/C=N/n2cnc3ccccc32)s1	u	u	u	u	4.1µM*	u
Cc1cccc(C(=O)OC(C)C(=O)N2CCc3ccccc3C2)c1C (stereo not given)	i	-1%	0%	0%	2%	18µM*
CNC(=O)C1CC(=O)N(CCc2ccc(OC)c(OC)c2)C(=Nc2ccc(F)cc2)S1 (stereo not given)	i	11%	1%	2%	u	i
SMILES	KB-3-1 tox	MCF10A rerep	HT1080 IDH1KD tx	HT1080NT lethal	SW480 rereplic	KB-V1 cytotox
O=C(Cc1ccccc1)Nc1ccnn1C1CCN(Cc2ccc(CO)o2)CC1	i	0%	20%	9%	-2%	i
O=C(NCCc1ccc(Cl)cc1)C1CCC(CNc2nc(=S)[nH]c3ccccc23)CC1 (stereo not given)	u	3%	3%	-10%	12%	u
CC(C)(C)C(=O)Nc1ccc(C(=O)OC2CCCCC2)cc1	i	7%	u	13µM*	-1%	u
COc1ccc(C2C(Oc3ccccc3)C(=O)N2c2cc(C)ccc2C)cc1OC (stereo not given)	i	13%	2%	2%	14%	6.5µM*
CC1CCCCC1NC(=O)CN1C(=O)c2cccc(N)c2C1=O (stereo not given)	i	u	11%	9%	-1%	i
CCC(Oc1ccccc1-c1nnc(-c2ccccc2)o1)C(=O)Nc1ccc(C(C)=O)cc1 (stereo not given)	i	x	x	x	x	i
COCCOC(=O)C1=C(C)N=C2SCCC(=O)N2C1/C=C/c1ccccc1 (stereo not given)	i	2%	13%	-2%	-3%	i
CN(C)c1ncnc2c1nnn2C1OC(CO)C(O)C1O (stereo not given)	i	x	0.46µM*	0.58µM*	x	1.6µM*
Cc1ccc(-n2ncc(C(=O)N3CCN(C4CCCCC4)CC3)c2C2CCN(C(=O)OC(C)(C)C)CC2)cc1C	i	x	x	x	x	i
Cc1sc(NC(=O)c2ccco2)nc1-c1ccc2c(c1)CC(C)N2C(=O)C1CC1 (stereo not given)	u	5µM*	7.9µM*	7.9µM*	6.3µM*	u
COc1ccc(CNC(=O)C2CC(C)=C(C)CC2C(=O)O)cc1OC (stereo not given)	i	u	2%	1%	-32%[1.84 µM]	u
CCn1cc[n+](C)c1P(c1ccccc1)c1ccccc1	7.3µM*	-1%	-23%	-18%	-1%	i
c1ccc2c(c1)OCCOCCOCCOCCOCCOc1ccccc1OCCOCCOCCO2	5.2µM*	u	u	u	u	5.2µM*
